Compounds with a hit are over-represented: about 2.9% of the library has one in this group of screens.
ADAM17 inh: inhibits human ADAM17 | P78536 | recombinant ADAM17, EDANS/DABCYL FRET peptide cleavage | inhibition, % at 6.95 µM | 370,000 compounds, 0.83% hits | AID 720648;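 active = inhibition above the mean of compounds lying between control limits plus 3 SD, set per campaign, cut at about 8.5% in these data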;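 also: 0% = DMSO-only wells as the low control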
PLCg1 inh: blocks human PLC-gamma1 enzyme activity | P19174 | purified PLC-gamma1, fluorogenic substrate, fluorescence | inhibition, % at 12.2 µM | 370,000 compounds, 0.84% hits; in the data active = inhibition above about 9.5%
PLCb3 inh: blocks human PLC-beta3 enzyme activity | Purified PLC-beta3, fluorogenic substrate, fluorescence | 370,000 compounds, 0.18% hits | inhibition, % at 12.2 µM | Q01970; in the data active = inhibition above about 11%;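 also: 0% = median of compound wells on plate and 100% = full blocker control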
proKLK7 act: proKLK7 (human) activation, primary screen; purified proKLK7, EDANS-DABCYL substrate fluorescence; 100% is mature enzyme control, 0% vehicle; activation, % at 7 µM; 370,000 compounds, 0.9% hits;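 active = activation above the mean of all tested compounds plus 3 SD, computed per campaign excluding outliers beyond control limits, cut at about 13% in these data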
ADAM10 inh: inhibits human ADAM10; recombinant ADAM10, EDANS/DABCYL FRET peptide cleavage, 3 h; inhibition, % at 7 µM; 370,000 compounds, 0.62% hits; AID 720582;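 active = inhibition above a per-campaign cutoff equal to the mean of compounds falling between control-based bounds plus 3 SD, cut at about 20% in these data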;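 also: 0% = DMSO wells while the 100% control is not disclosed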
Starred values were filed as active, the others as inactive; i = inactive.

SMILES | ADAM17 inh | PLCg1 inh | PLCb3 inh | proKLK7 act | ADAM10 inh
Cc1ccc(Oc2coc3cc(OC(=O)c4cccs4)ccc3c2=O)cc1 | -56 | -471 | -498 | 45* | -209
O=C(NNC(=O)c1ccccc1)C(=O)N1CCCCC1 | -3 | 2 | 4 | 0 | -6
CC(O)c1cccc(NC(=O)CCCc2ccccc2)c1 (stereo not given) | 0 | 1 | 2 | 0 | 4
Cc1cc(C)n(-c2ccc(C(=O)N3CCN(c4ccccn4)CC3)cc2)n1 | 5 | 10* | 1 | -1 | -11
O=C(Nc1ccccc1)C1=C[C@@H](c2ccccc2)C[C@@H](OCc2ccc(CO)cc2)O1 | 2 | 2 | 4 | 0 | 6
Cc1ccc(C)c(NS(=O)(=O)c2cc(C(=O)NCCSC3CCCCC3)ccc2C)c1 | 16* | 14* | 2 | 0 | 34*
FC(F)(F)COc1nc(N2CCOCC2)nc(N(c2ccccc2)c2ccccc2)n1 | 7 | 13* | -32 | 0 | 8
O=C(O)C1Nc2c(O)cc(Cl)c([N+](=O)[O-])c2C2C=CCC12 (stereo not given) | 0 | 31* | 7 | 0 | -8
COc1ccc(NC(=O)N(C)C[C@H]2Oc3c(NC(=O)Nc4ccc(C(F)(F)F)cc4)cccc3C(=O)N([C@H](C)CO)C[C@@H]2C)cc1 | 9.9* | 2 | 4 | 0 | 19
O=C(Cc1ccccc1)Nc1nc(=O)c2ccccc2s1 | -3 | 2 | 12* | 0 | -7
O=C(COC(=O)C1CCN(c2ccc(C(F)(F)F)cn2)CC1)NC1CCCCC1 | -10 | 4 | -10 | 0 | -13
CC1=NN(c2ccccc2)C(=O)C1=Cc1ccccc1 | -4 | 10* | 5 | 1 | -9
COc1ccc(C(=O)NCc2ccc(C)cc2)cc1S(=O)(=O)N1CCCc2ccccc21 | 18* | 8 | 0 | 1 | 14
COc1ccccc1N1CCN(C(=O)c2ccc3c(c2)CCN3S(=O)(=O)c2ccccc2)CC1 | 7 | 11* | -13 | 1 | 13
O=C(NNC(=S)NC(=O)c1cccnc1)c1ccc(Cl)cc1 | 0 | -3 | 7 | 0 | 10
N#Cc1c2n(c3c(-c4ccccc4)ncnc13)CCC2 | -4 | 2 | 2 | 1 | -8
Cc1ccc2c(c1)[C@H]1[C@H](CO2)[C@H](c2ccccc2)[C@]2(C)C(=O)Nc3ccccc3C(=O)N12 | 2 | -3 | -5 | -1 | 12
CCCN1C(=O)SC(CC(=O)Nc2cccc3ccccc23)C1=O (stereo not given) | -6 | -4 | -3 | -1 | 4
CC(=O)Nc1ccc(NC2=C/C(=N/S(=O)(=O)c3cccs3)c3ccccc3C2=O)cc1 | 2 | 11* | 7 | 0 | 7
C[C@H](NC(=O)c1[nH]cnc1C(=O)Nc1ccc(CNC(=O)OC(C)(C)C)cc1)C(=O)OC(C)(C)C | 11* | 2 | -2 | -1 | 22*
COc1cc(NC(=O)c2cccs2)c(OC)cc1NC(=O)CCC(=O)Nc1ccc2ncccc2c1 | -8 | -3 | -7 | 68* | -22
C[C@@H]1CN([C@H](C)CO)C(=O)c2cc(NC(=O)Nc3ccc(C(F)(F)F)cc3)ccc2O[C@H]1CN(C)S(=O)(=O)c1ccc(Cl)cc1 | 8 | 1 | 0 | -1 | 25*
O=c1nc(-c2ccccc2)cc(-c2ccccc2)[nH]1 | -102 | -52 | -69 | 6 | i
CC1(C)CC2CC(C)(CN2C(=O)COC(=O)c2ccccc2C(F)(F)F)C1 (stereo not given) | 0 | 12* | -5 | 0 | -7
Cc1cccc(N(CC(=O)NC2CCCC2)C(=O)CCC(=O)Nc2nc(C)cs2)c1 | -2 | -1 | -4 | 0 | 5
SMILES | ADAM17 inh | PLCg1 inh | PLCb3 inh | proKLK7 act | ADAM10 inh
CN(C)CCCNC(=S)N1CCC(C(=O)c2ccc(Cl)cc2)CC1 | -1 | 2 | 5 | 0 | 0
CN=C(Nc1ccc(Cl)cc1)c1ccc(C(F)(F)F)cc1 | 3 | 15* | 5 | -1 | 13
O=C(COC(=O)CCNS(=O)(=O)c1cccs1)Nc1ccccc1 | 1 | 4 | -3 | 0 | 5
Cc1cccc(Oc2coc3cc(OC(=O)c4cccs4)ccc3c2=O)c1 | -62 | i | i | 41* | -180
CC(C)(C)OC(=O)NCC(=O)Oc1cc2oc(=O)cc(-c3ccccc3)c2cc1Cl | -69 | i | i | 16* | -315
COC(=O)C1CN(C(=O)C(C)Oc2ccccc2Cl)c2ccccc2O1 (stereo not given) | -3 | 1 | -3 | 0 | 1
Nn1c(SC/C=C/c2ccccc2)nnc1-c1cccnc1 | -4 | -1 | 1 | 1 | -5
C[C@]12C=CC(=O)C=C1CC[C@H]1[C@@H]3C[C@@H](O)[C@](O)(C(=O)CO)[C@@]3(C)C[C@H](O)[C@@]12F | -6 | 0 | 0 | 0 | -9
CC(C)c1ccc(NC(=O)CCNS(=O)(=O)c2cccc3nonc23)cc1 | 2 | 14* | 8 | 0 | 10
CCOC(=O)c1ccc(NC(=S)N2CCN(C)CC2)cc1 | -7 | 0 | -4 | 0 | -11
CCN(CC)c1ccc2c(O)cc(=O)oc2c1 | -4 | -14 | -24 | 1 | -24
COc1cc(C2C(C#N)=C(N)N(c3ccc(F)cc3)C3=C2S(=O)(=O)CC3)ccc1O (stereo not given) | -10 | -126 | -146 | -4 | -51
CCOc1ccc(S(=O)(=O)Nc2ccc(C(=O)N(C)CC(=O)Nc3ccc(OC)cc3)cc2)cc1 | -3 | 4 | -4 | 0 | -3
CCc1cc(=O)oc2cc3occ(C)c3cc12 | -56 | -143 | -175 | 6 | -257
O=C(CS(=O)CC(=O)Nc1cccc2c1CCCC2)Nc1ccc(F)cc1 (stereo not given) | -1 | 15* | 8 | 0 | -1
CC(NC(=O)CNC(=S)N(Cc1ccccc1)Cc1cccnc1)c1ccccc1 (stereo not given) | -6 | 1 | -3 | -1 | 0
CCOc1ccc(NC(C)c2cc(Cl)ccc2O)cc1 (stereo not given) | -4 | -4 | 0 | 0 | 6
Cc1cccc(NC(=O)CCC(=O)OCC(=O)c2ccc(Oc3ccc([N+](=O)[O-])cc3)cc2)c1 | 0 | 2 | 6 | -1 | -4
CCOC(=O)C1Nc2ccc(C(F)(F)F)cc2C2c3ccccc3CC12 (stereo not given) | -2 | -3 | -2 | 21* | -1
CCCCn1c(SCC(=O)NCc2ccco2)nc2ccc(N3CCOCC3)cc2c1=O | -62 | i | i | 15* | -205
COC(=O)c1c(C)oc2c1cc(NS(=O)(=O)c1cccs1)c1ccccc12 | 1 | 2 | 3 | 0 | 6
CC(C)CC(=O)N(c1ccc(F)cc1)C1C=CS(=O)(=O)C1 (stereo not given) | -2 | 0 | -1 | 0 | -1
